# Measured values from PMC7862700, “An all-to-all approach to the identification of sequence-specific readers for epigenetic DNA modifications on cytosine”.
# Experiments:
# Assay in all cases: DAPPL (digital affinity profiling via proximity ligation, sequencing); 10 mM Tris-HCl pH 7.5, 50 mM NaCl, 1 mM DTT, 4% glycerol, room temperature, 30 min; GST-TFs on glutathione beads, 16-mer random dsDNA library, 0.1% formaldehyde crosslink after washing; high values mean tight binding
# Settings in all cases: protein: recombinant; tags: N-terminal GST; dsDNA, one strand shown
# ETV1 = ETV1 (Homo sapiens, UniProt P50549 1-477)
# Summary of the method: (§1)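 Binding signal is each hexamer's read frequency for a factor divided by its frequency in the tag-only sample. The factors were GST-fused human transcription factors from yeast, captured on glutathione beads, DNA-barcoded and pooled with that sample. Pools were incubated with 200 nmole of a random double-stranded 16-mer DNA library in Tris/NaCl/DTT/glycerol buffer at room temperature for 30 min, then washed, crosslinked with 0.1% formaldehyde, proximity-ligated with BsaI/T4 ligase (1 h, 37 °C), PCR-amplified and sequenced on an Illumina NextSeq500.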
# ERF = target: T1, ERF (Homo sapiens, UniProt P50548 1-548)
# T1 sequence: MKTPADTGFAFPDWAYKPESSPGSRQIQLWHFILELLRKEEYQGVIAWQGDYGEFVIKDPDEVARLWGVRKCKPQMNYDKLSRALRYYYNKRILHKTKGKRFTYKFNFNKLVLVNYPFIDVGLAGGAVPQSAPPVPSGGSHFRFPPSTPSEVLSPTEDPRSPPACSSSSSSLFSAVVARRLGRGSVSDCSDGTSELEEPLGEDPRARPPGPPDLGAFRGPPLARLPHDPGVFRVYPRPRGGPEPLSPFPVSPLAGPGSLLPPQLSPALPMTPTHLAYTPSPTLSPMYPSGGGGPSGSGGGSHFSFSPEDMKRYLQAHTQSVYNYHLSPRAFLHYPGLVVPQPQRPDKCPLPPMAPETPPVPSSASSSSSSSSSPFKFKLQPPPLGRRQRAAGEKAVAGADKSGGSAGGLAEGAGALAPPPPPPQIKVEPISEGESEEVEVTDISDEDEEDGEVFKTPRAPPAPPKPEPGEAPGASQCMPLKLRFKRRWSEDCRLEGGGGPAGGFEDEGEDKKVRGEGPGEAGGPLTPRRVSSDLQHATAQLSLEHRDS
# Summary of the method: as §1
# ETV3L = target: T2, ETV3L (Homo sapiens, UniProt Q6ZN32 1-361)
# T2 sequence: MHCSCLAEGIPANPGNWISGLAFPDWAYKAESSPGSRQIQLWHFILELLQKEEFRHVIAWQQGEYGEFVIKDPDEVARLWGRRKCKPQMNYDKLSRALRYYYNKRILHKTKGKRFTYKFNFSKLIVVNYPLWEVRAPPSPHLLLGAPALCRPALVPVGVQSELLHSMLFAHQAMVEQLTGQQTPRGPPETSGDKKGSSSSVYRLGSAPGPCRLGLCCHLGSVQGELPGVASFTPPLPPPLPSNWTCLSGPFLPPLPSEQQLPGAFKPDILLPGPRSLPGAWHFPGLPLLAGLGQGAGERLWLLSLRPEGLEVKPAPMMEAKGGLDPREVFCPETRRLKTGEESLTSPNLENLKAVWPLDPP
# Summary of the method: as §1
# ETS2 = target: T3, ETS2 (Homo sapiens, UniProt P15036 1-469)
# T3 sequence: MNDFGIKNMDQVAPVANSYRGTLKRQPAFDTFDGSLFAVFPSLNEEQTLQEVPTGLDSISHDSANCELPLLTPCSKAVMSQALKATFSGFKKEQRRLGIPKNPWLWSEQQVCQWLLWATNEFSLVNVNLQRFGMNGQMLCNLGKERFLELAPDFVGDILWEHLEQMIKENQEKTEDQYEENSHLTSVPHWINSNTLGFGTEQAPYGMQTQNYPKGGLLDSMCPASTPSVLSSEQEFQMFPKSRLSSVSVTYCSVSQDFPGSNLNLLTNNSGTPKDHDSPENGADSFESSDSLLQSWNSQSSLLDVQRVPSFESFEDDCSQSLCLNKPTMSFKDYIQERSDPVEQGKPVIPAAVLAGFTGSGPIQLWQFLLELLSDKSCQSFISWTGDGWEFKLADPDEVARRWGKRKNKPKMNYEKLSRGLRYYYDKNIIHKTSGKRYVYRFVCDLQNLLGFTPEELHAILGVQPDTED
# Summary of the method: as §1
# SPDEF = target: T4, SPDEF (Homo sapiens, UniProt O95238 1-335)
# T4 sequence: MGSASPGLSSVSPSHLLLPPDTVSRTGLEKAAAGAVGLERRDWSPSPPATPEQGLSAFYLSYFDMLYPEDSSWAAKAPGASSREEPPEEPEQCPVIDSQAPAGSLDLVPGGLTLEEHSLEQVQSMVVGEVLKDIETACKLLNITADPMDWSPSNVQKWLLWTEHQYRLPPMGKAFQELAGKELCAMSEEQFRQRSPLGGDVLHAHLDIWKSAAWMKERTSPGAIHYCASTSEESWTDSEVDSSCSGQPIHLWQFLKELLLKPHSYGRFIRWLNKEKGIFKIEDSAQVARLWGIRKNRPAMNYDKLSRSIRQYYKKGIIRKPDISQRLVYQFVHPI
# Summary of the method: as §1
# ETV7 = target: T5, ETV7 (Homo sapiens, UniProt Q9Y603 1-341)
# T5 sequence: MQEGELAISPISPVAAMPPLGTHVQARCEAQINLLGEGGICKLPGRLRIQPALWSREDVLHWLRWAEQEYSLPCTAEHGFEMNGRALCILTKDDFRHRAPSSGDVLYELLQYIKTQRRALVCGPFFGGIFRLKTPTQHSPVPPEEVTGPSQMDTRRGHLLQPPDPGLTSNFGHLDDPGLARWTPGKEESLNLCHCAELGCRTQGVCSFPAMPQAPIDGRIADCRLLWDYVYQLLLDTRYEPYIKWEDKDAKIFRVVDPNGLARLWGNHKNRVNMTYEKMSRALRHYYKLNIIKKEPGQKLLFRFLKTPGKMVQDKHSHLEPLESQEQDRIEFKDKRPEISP
# Summary of the method: as §1
# ELF5 = target: T6, ELF5 (Homo sapiens, UniProt Q9UKW6-2 1-255)
# T6 sequence: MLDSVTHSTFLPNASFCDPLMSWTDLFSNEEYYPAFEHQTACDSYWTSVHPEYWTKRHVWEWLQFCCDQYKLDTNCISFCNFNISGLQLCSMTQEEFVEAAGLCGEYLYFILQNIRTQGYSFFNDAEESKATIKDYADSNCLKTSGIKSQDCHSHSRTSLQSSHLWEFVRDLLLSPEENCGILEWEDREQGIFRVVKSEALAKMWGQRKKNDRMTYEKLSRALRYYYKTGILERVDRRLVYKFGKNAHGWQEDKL
# Summary of the method: as §1
# ETV3 = target: T7, ETV3 (Homo sapiens, UniProt P41162-2 1-143)
# T7 sequence: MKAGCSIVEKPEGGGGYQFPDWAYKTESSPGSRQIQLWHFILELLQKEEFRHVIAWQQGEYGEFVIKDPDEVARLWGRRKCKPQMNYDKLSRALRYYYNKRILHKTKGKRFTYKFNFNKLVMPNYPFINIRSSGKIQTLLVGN
# Summary of the method: as §1
# ETV6 = ETV6 (Homo sapiens, UniProt P41212 1-452)
# Summary of the method: as §1
# Sequence of ETV6 (P41212 whole entry): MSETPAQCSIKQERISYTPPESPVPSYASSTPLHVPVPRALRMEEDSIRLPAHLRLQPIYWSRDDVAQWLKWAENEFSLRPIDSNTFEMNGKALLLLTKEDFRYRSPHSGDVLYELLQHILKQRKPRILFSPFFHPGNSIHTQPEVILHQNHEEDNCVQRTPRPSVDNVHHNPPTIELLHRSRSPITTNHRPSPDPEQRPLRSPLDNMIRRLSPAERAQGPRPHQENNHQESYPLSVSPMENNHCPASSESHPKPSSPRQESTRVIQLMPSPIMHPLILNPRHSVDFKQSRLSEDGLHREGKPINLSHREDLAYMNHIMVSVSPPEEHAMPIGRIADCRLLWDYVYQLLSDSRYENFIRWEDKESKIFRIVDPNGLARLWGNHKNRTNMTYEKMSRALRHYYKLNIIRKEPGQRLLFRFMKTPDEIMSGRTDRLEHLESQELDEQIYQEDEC
# Sequence of ETV1 (P50549 whole entry, the tested form may be a part): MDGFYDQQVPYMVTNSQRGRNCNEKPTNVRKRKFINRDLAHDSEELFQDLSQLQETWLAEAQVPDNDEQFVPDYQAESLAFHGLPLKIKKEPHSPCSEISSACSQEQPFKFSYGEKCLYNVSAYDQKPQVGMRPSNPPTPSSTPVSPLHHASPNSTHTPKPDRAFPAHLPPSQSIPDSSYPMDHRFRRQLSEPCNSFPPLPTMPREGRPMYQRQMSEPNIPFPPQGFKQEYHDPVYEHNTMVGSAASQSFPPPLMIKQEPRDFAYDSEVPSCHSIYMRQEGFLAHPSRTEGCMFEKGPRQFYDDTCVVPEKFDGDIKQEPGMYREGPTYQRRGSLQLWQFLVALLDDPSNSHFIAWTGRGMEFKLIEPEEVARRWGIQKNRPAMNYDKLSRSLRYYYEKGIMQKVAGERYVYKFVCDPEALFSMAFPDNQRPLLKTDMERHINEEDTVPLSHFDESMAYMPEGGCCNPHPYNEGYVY
sequence,measurement,setting,value
ACATAA,binding signal,ETV1,"1.07 fold enrichment (6-mer frequency, TF over GST control)"
same,binding signal,ERF,"1.05 fold enrichment (6-mer frequency, TF over GST control)"
same,binding signal,ETV3L,"1.1 fold enrichment (6-mer frequency, TF over GST control)"
same,binding signal,ETS2,"1.07 fold enrichment (6-mer frequency, TF over GST control)"
same,binding signal,SPDEF,"1.03 fold enrichment (6-mer frequency, TF over GST control)"
same,binding signal,ETV7,"1.11 fold enrichment (6-mer frequency, TF over GST control)"
same,binding signal,ELF5,"1.09 fold enrichment (6-mer frequency, TF over GST control)"
same,binding signal,ETV3,"1.09 fold enrichment (6-mer frequency, TF over GST control)"
same,binding signal,ETV6,"1.08 fold enrichment (6-mer frequency, TF over GST control)"
